# Out of some 48,000 compounds screened, about 13,000 (27%) showed an effect of 50% or more. The list shows a part of the results.
# Tested on: Wolbachia pipientis
# Experiment: Anti-Wolbachia Cell-Based Screen
# Assay type: functional
# Design: scale not given: in the data most compounds retested in dose-response had high values
# Details: 5 µM
row,Compound,Percent Effect
1,CCOC(=O)N1[C@@H](c2ccco2)[C@@H](C(=O)NC)C[C@]12CCCCNC2=O,102%
2,CC(C)CNC(=O)C[S+]([O-])Cc1csc(C2CCCCC2)n1 (configuration not stated),-4.765%
3,Cc1nc(C2CCCN(C(=O)CCCn3ccnc3C)C2)no1 (configuration not stated),-5.463%
4,COc1cccc(CN2CC[C@H](NC(C)=O)[C@@H](O)CC2)c1F,34.02%
5,CS(=O)(=O)c1ncc(CN2CCCC(C(N)=O)C2)n1CC1CCCCC1 (configuration not stated),6.801%
6,O=C(NCC1CC1)C1CN(C(=O)c2cccs2)CC12CCOCC2 (configuration not stated),-5.71%
7,CCc1ccc(C(=O)Nc2ccc3c(c2)N(C)CCN(C)C3)o1,68.84%
8,COc1ccc(C2CC(=O)c3c(O)cc(O)cc3O2)cc1O (configuration not stated),-2.499%
9,NC(=O)C1CN(Cc2c(O)ccc3oc4c(c23)CCCC4)CCO1 (configuration not stated),-16.77%
10,CNC(=O)c1cccc(CNC(C)c2ccc(F)cc2N(C)C)c1 (configuration not stated),2.761%
11,Cn1c(CO)nnc1CC1CCN(Cc2ccc(C#N)cc2)CC1,25.57%
12,CN(Cc1nccn1C)S(=O)(=O)Cc1cccc(C#N)c1,6.063%
13,CC(C)NC(=O)N1CCn2c(nnc2C2CCCN2)C1 (configuration not stated),102.1%
14,Cc1ccc(N2C(=O)N[C@@H]3CCN(C(=O)C4CCCC4)[C@@H]3C2=O)cc1,-4.286%
15,NC(=O)CCC1CCCN(c2ccnc3cc(F)ccc23)C1 (configuration not stated),94.8%
16,N#Cc1ccc(N2CCN(C(=O)c3cc(C4CC4)[nH]n3)CC2)c(F)c1,-1.136%
17,CCC(C)N(Cc1ccncc1)Cc1cccc(Cn2cccn2)c1 (configuration not stated),-14.79%
18,CCC(O)Cn1nc(-c2ccc(C(=O)O)cc2)cc1-c1cccc(F)c1 (configuration not stated),112%
19,COCCCC(=O)N1CC(=O)Nc2cc(Br)ccc21,-0.04468%
20,COCCc1noc(CN2CC(C)(c3ccccc3)CCC2=O)n1 (configuration not stated),-4.269%
21,O=C(NC1(c2nnn(Cc3ccncc3)n2)CCCC1)c1ccccc1,-7.35%
22,COc1cccc(NC(=O)N(CCO)C2CCc3ccccc32)c1 (configuration not stated),-4.61%
23,CC(C)N1CCC(Cc2cncc(-c3cccc(C(=O)O)c3)n2)CC1,108.9%
24,Cc1cc(N2CCN(C(=O)c3cn(C)c4ccccc34)CC2)nc(C)n1,1.104%
25,Cc1nc(CNC2CCN(Cc3ccccc3)C2)sc1C (configuration not stated),-5.508%

row,Compound,Percent Effect
1,CC(NC(=O)NCC(C)(C)O)c1ccc(-c2ccncc2)cc1 (configuration not stated),-1.867%
2,CNC(=O)NC(=O)CN1CCN(CC2CC2)c2ccccc21,5.416%
3,CCCNC(=O)Cc1c(C)nc2c(c1C)c(=O)[nH]n2C,-12.53%
4,CC(C)C1CN(S(=O)(=O)N(C)C)CCCN1Cc1ccc(F)cc1 (configuration not stated),3.4%
5,Cc1cc(C)n(CC(C)CNC(=O)N(C)Cc2cc(C)on2)n1 (configuration not stated),9.156%
6,CSc1ccsc1C(=O)N1CCN(CC(C)(C)O)CC1,6.232%
7,COc1ccc(Cl)cc1C(=O)NCC1CCN(C(=O)c2ccoc2)CC1,-13.86%
8,Cc1ccc(C(=O)Nc2cn[nH]c2)cc1C,-10.82%
9,COC(=O)c1cccc(C(=O)N2CCCC(n3cncn3)C2)c1 (configuration not stated),108.5%
10,Cc1cc(NCC2(O)CCOCC2)nc2ccccc12,15.38%
11,CCOC(C)c1nc(COc2nc(C)no2)cs1 (configuration not stated),-4.126%
12,CCN1CCn2c(C)cnc2C12CCN(C(=O)COC)CC2.O=C(O)C(F)(F)F.O=C(O)C(F)(F)F,77.99%
13,O=C(COc1ccccc1)N1CCC[C@]2(C[C@@H](OCC3CC3)CO2)C1,18.43%
14,Cc1ccc(-c2cc(C(=O)NCCC3=CCCCC3)[nH]n2)o1,9.696%
15,CC(C(=O)N1CCN(c2ccccc2Cl)CC1)n1cncn1 (configuration not stated),9.073%
16,CC(C)CC(C)N(C)C(=O)CCn1cccn1 (configuration not stated),9.677%
17,CCc1ccc(CN(CCCn2ccnc2)Cc2ccc(C)s2)o1.O=C(O)CC(O)(CC(=O)O)C(=O)O,-10.6%
18,Cl.c1cncc(CNCc2cccs2)c1,109.5%
19,Cn1ccc(CN2CCCC23CCN(Cc2ccccc2F)CC3)n1.O=C(O)C(F)(F)F.O=C(O)C(F)(F)F,125.7%
20,CN(Cc1cccnc1)CC1CCOc2ccccc2C1 (configuration not stated),1.385%
21,C[C@@H]1CN(S(C)(=O)=O)C[C@]12CCN(Cc1cccnc1)C2=O.O=C(O)C(F)(F)F,104.4%
22,O=C(N1CCOCC1)N1C[C@H]2CC[C@@H]1CN(C1Cc3ccccc3C1)C2,12.43%
23,C[C@@H]1CN(C(=O)C2(Cn3cccn3)CC2)CC[C@@]1(O)C1CCOCC1,103.7%
24,CCC(CC)NC(=O)CN1CCN(C(=O)N(C)C)CC1,29.72%
25,Cc1cc(NC(=O)NCc2ccc(C)s2)no1,3.366%

row,Compound,Percent Effect
1,COc1cc(C)nc(N2CCN(C(=O)CCc3ccncc3)CC2)n1,-15.67%
2,CNc1nc(C(=O)N2CCCC(c3nccn3CC3CCC3)C2)cs1 (configuration not stated),4.458%
3,Cc1ccc(S(=O)(=O)NC[C@H]2OC[C@@H](NCc3ccccc3)[C@@H]2O)cc1,-16.71%
4,CN1CC(=O)N(c2ccccc2)Cc2c(NC3CC3)ncnc21,112.7%
5,CN(CC1(CO)CCC1)c1nc2c(c(=O)[nH]1)Cc1ccccc1OC2,9.578%
6,Cc1cn[nH]c1C1COCCN1C(=O)c1cc(F)ccc1F (configuration not stated),95.39%
7,CC(C)N1CCCCC1c1nc(N(C)C)ncc1I.Cl (configuration not stated),76.51%
8,CN1Cc2c(C(=O)NCC3CCCO3)ncn2-c2ccccc2S1(=O)=O (configuration not stated),113.6%
9,O=C(O)C(F)(F)F.c1csc(CN2CCc3ncnc(C4CCOC4)c3CC2)c1 (configuration not stated),-9.496%
10,O=C(c1ccc[nH]1)N1CCC2(CC1)COCCN(c1nccs1)C2,4.422%
11,CN1C(=O)c2ccc(C(=O)N(Cc3cnn(C)c3)C3CC3)cc2C1=O,106.1%
12,CCOc1ccc(C#N)cc1NC(=O)N1CCCC(NC(=O)CC)C1 (configuration not stated),-6.604%
13,CC(C)Cc1nc(CN(C)CCOc2ccccc2F)no1,2.804%
14,O=C(NCCCn1cncn1)N1CCCC(N2CCCC2)C1 (configuration not stated),-12.43%
15,COCCN1CCC(CNC(=O)C2(c3ccccc3)CCOCC2)C1 (configuration not stated),84.82%
16,COc1ccc(-n2ncc3c2NC(=O)CSC3C(C)C)cc1 (configuration not stated),81.05%
17,COCCN(Cc1ccc(C)o1)C(=O)Nc1nnc2ccccn12,-21.85%
18,COc1cc(C)c2c(c1C)C[C@H]([C@H](C)C(=O)O)CC2,-11.67%
19,COc1cc(C2C3=C(COC3=O)Nc3[nH]nc(C)c32)cc2c1OCO2 (configuration not stated),-6.627%
20,CC(C)N1CCC(c2cnc(-c3cncnc3)cn2)CC1,77.04%
21,COc1nc2ccccc2cc1C1CC(=O)Nc2n[nH]c(C3CCC3)c21 (configuration not stated),94.97%
22,Cc1cccc(CN2C(=O)CC[C@@H]3[C@H]2CCN3C(=O)c2ccsc2)n1.O=C(O)C(F)(F)F,-10.27%
23,CCc1ocnc1C(=O)N1CCC(C2CCN(c3ncccn3)CC2)C1 (configuration not stated),-3.497%
24,COc1cccc(-c2noc(C3CCN(CC(N)=O)C3)n2)c1 (configuration not stated),113.2%
25,COc1ccc([C@@H]2CN(C(=O)Cc3cccs3)C[C@H]2NC(C)=O)cc1,1.079%

row,Compound,Percent Effect
1,Cc1n[nH]c(C2CN(C(=O)c3ccc(=O)n(C)c3)CCO2)n1 (configuration not stated),-1.43%
2,c1csc(-c2nnc(CSCCN3CCOCC3)o2)c1,0.2217%
3,c1coc(CNCC2Cn3nncc3CO2)c1 (configuration not stated),91.63%
4,O=C(O)c1cc(-c2cn[nH]c2)cc(S(=O)(=O)N2CCSCC2)c1,-7.646%
5,CC(C)N(C)Cc1cc(=O)n2c(n1)CN(S(=O)(=O)C1CC1)CCC2.O=C(O)C(F)(F)F,109.3%
6,CC(C)NC(=O)NC[C@H]1OC[C@@H](NCc2ccccc2F)[C@@H]1O,-8.31%
7,O=C(NC[C@@H]1CCCO1)c1ccc(S(=O)(=O)N[C@@H]2CCNC2)cc1,-1.141%
8,CNC(=O)CS(=O)(=O)C1CCN(S(=O)(=O)c2ccccc2Br)CC1,9.932%
9,COc1ccc(CN2CCOC[C@H](Oc3cccnc3)C2)cc1,-13%
10,O=C(C1CCC1)N1CCN(Cc2ccccc2F)[C@H]2CS(=O)(=O)C[C@H]21,4.948%
11,CC(C)c1nnc2n1CCN(C(=O)c1ccc3cc[nH]c3c1)C2,-4.188%
12,Cc1cnccc1CN1CC[C@H](Oc2cccc(F)c2)[C@@](C)(O)C1,130.7%
13,COc1ccc(Br)cc1CCC(=O)N1CCC(O)CC1,-2.628%
14,Fc1cccc(CN2CCC(c3noc(-c4cnccn4)n3)CC2)c1F,134.1%
15,CCC(Oc1ccc(N(C)S(C)(=O)=O)cc1)C(N)=O (configuration not stated),16.67%
16,CC(C)(CNC(=O)Nc1cccc(-c2nccs2)c1)C(N)=O,2.635%
17,O=C(Cc1ccc(-n2cnnn2)cc1)Nc1nncs1,-7.49%
18,CCC[C@H]1CN(C(=O)c2cc(-c3cccs3)n(C)n2)C[C@@H]1N,106.1%
19,CN1C(=O)CC2(CCN(Cc3cnn(C)c3)CC2)c2ccccc21,0.9694%
20,CNC(=O)CCc1cc(C)nc(C2CCCN2)n1 (configuration not stated),-4.947%
21,NC(=O)CCOc1ccc(NC(=O)c2ccccc2OC(F)F)cc1,5.121%
22,Cc1cc(NC(=O)NCCc2cscn2)nn1C,-10.8%
